# Test results from PubChem BioAssay (NCATS).
# “And” between values parts separate entries of the source, which are not always exact repeats. Identical values can stand only once. Records with an inconclusive call do not appear. Where a call stands in place of a potency, no number is given. Some compounds were tested as several samples or in several runs, with calls that do not always agree. Unmarked numbers belong to inactive results. The source made the active and inactive calls. Calls follow the shape of the dose curve; as a rule, active = well fitted curve in the direction sought with a large enough effect; inconclusive = small, poorly fitted or top-dose-only effect, or another doubt; inactive = no such curve, though single readings can be large; an effect the other way counts as inactive or inconclusive.
# Legend:
# CRL-7250 = normal cell line; assay: Cytotoxic Profiling of Annotated Libraries Using Quantitative High-Throughput Screening (AID 1296008); conditions: Five cell lines viability, CellTiter-Glo ATP luminescence, 48-72 h; max response: hits give low values; also: nearly all actives have a fitted effect of over 60% in size
# How it was run: (§1)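 Cytotoxicity was measured as CellTiter-Glo ATP luminescence, read after 10 min at room temperature. Compound treatment of the cells lasted 48 or 72 hr at 37 degrees Celsius in a qHTS format.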
# HaCat [1] = assay: as above; conditions: Five cell lines viability, CellTiter-Glo ATP luminescence, 48-72 h; max response: hits give low values
# How it was run: as §1
# KB-3-1 = assay: as above; conditions: Five cell lines viability, CellTiter-Glo ATP luminescence, 48-72 h; max response: hits give low values
# How it was run: as §1
# HACAT [2] = assay: qHTS assay to identify novel small-molecules to repurpose for Merkel cell carcinoma treatment (AID 1296009); conditions: MCC and control cell lines, CellTiter-Glo viability, 72 h; at 44.8 µM (top of the series) unless noted; also: nearly all actives have a fitted effect of over 60% in size
# How it was run: (§2)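 Cell viability measured by CellTiter-Glo following 72 hr compound treatment at 37 degree celsius, with NPC and MIPE libraries tested in 8- and 11-point concentration series.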
# MCC-13 = assay: as above; conditions: MCC and control cell lines, CellTiter-Glo viability, 72 h; series mostly up to 46 µM
# How it was run: as §2
# MCC-26 = assay: as above; conditions: MCC and control cell lines, CellTiter-Glo viability, 72 h; series mostly up to 46 µM
# How it was run: as §2
# MKL-2 = assay: as above; conditions: MCC and control cell lines, CellTiter-Glo viability, 72 h; series mostly up to 46 µM
# How it was run: as §2
# C33A = assay: Primary qHTS to identify gynecologic anti-cancer compounds using libraries of approved drugs and bioactive compounds (AID 1345084); conditions: Gynecologic cancer cell panel viability, ATPlite luminescence, 48 h; series mostly up to 57.5 µM; also: nearly all actives have a fitted effect of over 55% in size
# How it was run: (§3)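 Luminescence from the ATPlite ATP-monitoring reagent indicates viable cell number; lower signal means cytotoxicity. Cells received compound 16 h after seeding and were exposed for 48 h across five concentrations.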
# CAOV3 = assay: as above; conditions: Gynecologic cancer cell panel viability, ATPlite luminescence, 48 h; series mostly up to 57.5 µM
# How it was run: as §3
# CASKI = assay: as above; conditions: Gynecologic cancer cell panel viability, ATPlite luminescence, 48 h; series mostly up to 57.5 µM
# How it was run: as §3
# Es-2 = assay: as above; conditions: Gynecologic cancer cell panel viability, ATPlite luminescence, 48 h; series mostly up to 57.5 µM
# How it was run: as §3
# HeLa = assay: as above; conditions: Gynecologic cancer cell panel viability, ATPlite luminescence, 48 h; series mostly up to 57.5 µM
# How it was run: as §3
# Hek293T [3] = assay: as above; conditions: Gynecologic cancer cell panel viability, ATPlite luminescence, 48 h, control line for the selectivity index; series mostly up to 57.5 µM
# How it was run: as §3
# HEK293 = assay: Cytotoxic Profiling of Annotated Libraries Using Quantitative High-Throughput Screening (AID 1296008); conditions: Five cell lines viability, CellTiter-Glo ATP luminescence, 48-72 h; max response: hits give low values; also: nearly all actives have a fitted effect of over 60% in size
# How it was run: as §1
# NIH3T3 [4] = assay: as above; conditions: Five cell lines viability, CellTiter-Glo ATP luminescence, 48-72 h; max response: hits give low values
# How it was run: as §1
# MKL-1 = assay: qHTS assay to identify novel small-molecules to repurpose for Merkel cell carcinoma treatment (AID 1296009); conditions: MCC and control cell lines, CellTiter-Glo viability, 72 h; series mostly up to 46 µM; also: nearly all actives have a fitted effect of over 60% in size
# How it was run: as §2
# NIH3T3 [5] = assay: as above; conditions: MCC and control cell lines, CellTiter-Glo viability, 72 h; series mostly up to 44.8 µM
# How it was run: as §2
# UISO = assay: as above; conditions: MCC and control cell lines, CellTiter-Glo viability, 72 h; series mostly up to 46 µM
# How it was run: as §2
# WaGa = assay: as above; conditions: MCC and control cell lines, CellTiter-Glo viability, 72 h; series mostly up to 46 µM
# How it was run: as §2
# HEK293T [6] = assay: as above; conditions: MCC and control cell lines, CellTiter-Glo viability, 72 h; at 44.8 µM (top of the series) unless noted
# How it was run: as §2
# Potency is read from the fitted curve at half-maximal effect.
structure (smiles),measurement,setting,value
COc1ccc(Cn2ccc3ccc(C(=O)NO)cc32)cc1,max response,CRL-7250,-16.1% and -2.36%
same,max response,HaCat [1],-11.8%
same,outcome,HaCat [1],inactive
same,max response,KB-3-1,8.71%
same,outcome,KB-3-1,inactive
same,outcome,HACAT [2],inactive
same,Potency,MCC-13,inactive
same,Potency,MCC-26,inactive
same,Potency,MKL-2,inactive
same,Potency,C33A,inactive
same,Potency,CAOV3,inactive
same,Potency,CASKI,inactive
same,Potency,Es-2,inactive
same,Potency,HeLa,inactive
same,Potency,Hek293T [3],inactive
O=C(c1ccc(C=Cc2n[nH]c3ccccc23)cc1)N1CCNCC1,max response,CRL-7250,-12.3%
same,max response,HEK293,-9.22%
same,Potency,KB-3-1,9.35 µM (active)
same,Potency,NIH3T3 [4],2.35 µM (active)
same,Potency,MCC-13,inactive
same,Potency,MKL-2,inactive
CN[C@@H](C)[C@H]1[C@H](O)C[C@@]2(C)[C@@H]3CC[C@H]4C(C)(C)[C@@H](NC)CC[C@@]45C[C@@]35CC[C@]12C,max response,CRL-7250,-4.48% and 3.02%
same,max response,HaCat [1],-3.67%
same,outcome,HaCat [1],inactive
same,max response,KB-3-1,4.02%
same,outcome,KB-3-1,inactive
same,outcome,NIH3T3 [4],inactive
same,outcome,HACAT [2],inactive [at 9.27 µM]
same,Potency,MCC-13,inactive
same,Potency,MCC-26,inactive
same,Potency,MKL-1,inactive
same,Potency,MKL-2,inactive
same,Potency,NIH3T3 [5],inactive
same,Potency,UISO,inactive
same,Potency,WaGa,inactive
same,"activity change, negative = cytotoxicity",C33A,14.9% [at 11.6 µM]
same,"activity change, negative = cytotoxicity",CAOV3,7.65% [at 11.6 µM]
same,"activity change, negative = cytotoxicity",CASKI,1.7% [at 11.6 µM]
same,"activity change, negative = cytotoxicity",Es-2,-1.65% [at 11.6 µM]
same,"activity change, negative = cytotoxicity",HeLa,13.6% [at 11.6 µM]
same,"activity change, negative = cytotoxicity",Hek293T [3],-11.4% [at 11.6 µM]
O=C1NC(=O)C(=Cc2ccc(-c3ccc(F)cc3O)o2)S1,max response,CRL-7250,-7.89%
same,max response,HEK293,-12.7%
same,max response,HaCat [1],-35.3%
same,max response,NIH3T3 [4],-4.39%
same,Potency,MCC-13,inactive
same,Potency,MCC-26,inactive
same,Potency,MKL-1,inactive
same,Potency,UISO,inactive
COc1c(C)c2c(c(O)c1CC=C(C)CCC(=O)OCCN1CCOCC1)C(=O)OC2,Potency,CRL-7250,3.32 µM (active)
same,Potency,HEK293,3.72 µM (active)
same,max response,HaCat [1],-7.64%
same,Potency,NIH3T3 [4],5.26 µM (active)
same,Potency,MKL-2,1.32 µM (active)
same,Potency,WaGa,2.64 µM (active)
CCC(=O)N1CCN(c2ccc(-n3c(=O)ccc4cnc5ccc(-c6cnc7ccccc7c6)cc5c43)cc2C(F)(F)F)CC1,Potency,CRL-7250,0.0841 µM (active)
same,Potency,HEK293,14.8 nM (active) and 53.1 nM (active)
same,Potency,HaCat [1],1.05 µM (active) and 668 nM (active)
same,Potency,NIH3T3 [4],33.2 nM (active) and 237 nM (active)
same,Potency,MKL-2,inactive
same,Potency,UISO,0.0469 µM (active)
same,Potency,WaGa,inactive
same,"activity change, negative = cytotoxicity",CAOV3,-22.6% [at 11.6 µM]
same,Potency,Es-2,0.141 µM (active)
same,Potency,Hek293T [3],0.1 µM (active)
CO[C@@H]1C(N(C)C(=O)c2ccccc2)C[C@H]2O[C@]1(C)n1c3ccccc3c3c4c(c5c6ccccc6n2c5c31)C(=O)NC4=O (some centres not stated),Potency,CRL-7250,6.62 µM (active)
same,Potency,HaCat [1],9.35 µM (active)
same,Potency,KB-3-1,10.5 µM (active)
Cc1cnc(Nc2cccc(CN3CCOCC3)c2)nc1Nc1cccc(S(=O)(=O)NC(C)(C)C)c1,outcome,CRL-7250,inactive
same,max response,HaCat [1],-19.2%
same,outcome,HaCat [1],inactive
same,Potency,KB-3-1,2.31 µM (active)
same,max response,KB-3-1,6.82%
same,max response,NIH3T3 [4],-17.3%
same,outcome,HACAT [2],inactive
same,outcome,HEK293T [6],inactive
same,Potency,MCC-13,inactive
same,Potency,MCC-26,inactive
same,Potency,MKL-1,inactive
same,Potency,MKL-2,inactive
same,Potency,UISO,inactive
same,Potency,WaGa,inactive
same,Potency,C33A,inactive
same,Potency,Es-2,inactive
same,Potency,Hek293T [3],inactive
CN(C)c1ccc(-c2nc3ncc(Cl)c(N4CCN(CC(=O)Nc5nccs5)CC4)c3[nH]2)cc1,max response,CRL-7250,-24%
same,outcome,HaCat [1],inactive
same,Potency,KB-3-1,2 µM (active)
same,outcome,KB-3-1,inactive
same,outcome,HACAT [2],inactive [at 17.4 µM]
same,Potency,MCC-13,inactive
same,Potency,MKL-1,inactive
same,Potency,UISO,inactive
same,Potency,WaGa,inactive
same,Potency,C33A,inactive
same,Potency,CAOV3,inactive
same,Potency,CASKI,inactive
same,Potency,Es-2,inactive
same,Potency,Hek293T [3],inactive
CN(C(Cc1ccc(OS(=O)(=O)c2cccc3cnccc23)cc1)C(=O)N1CCN(c2ccccc2)CC1)S(=O)(=O)c1cccc2cnccc12 (configuration not stated),max response,CRL-7250,0.636%
same,Potency,HEK293,5.26 µM (active)
same,max response,KB-3-1,-3.12%
same,max response,NIH3T3 [4],-12.5%
same,Potency,MCC-13,inactive
same,Potency,MCC-26,inactive
same,Potency,MKL-1,inactive
same,Potency,UISO,7.43 µM (active)
O=C(NC[C@H](O)CO)c1ccncc1Nc1ccc(I)cc1F,Potency,CRL-7250,16.6 µM (active)
same,max response,HEK293,-10.7%
same,outcome,KB-3-1,inactive
same,Potency,NIH3T3 [4],8.33 µM (active)
same,Potency,MCC-26,inactive
same,Potency,MKL-2,6.62 µM (active)
same,Potency,UISO,inactive
same,Potency,WaGa,inactive
CN(C)CCN(C)C(=O)c1ccc(NC(=O)Nc2ccc(-c3nc(N4CCOCC4)c4ccn(CC(F)(F)F)c4n3)cc2)cc1,Potency,CRL-7250,0.0662 µM (active)
same,max response,HEK293,-108%
same,Potency,KB-3-1,0.0015 µM (active)
same,Potency,NIH3T3 [4],0.059 µM (active)
same,Potency,MCC-13,inactive
same,Potency,UISO,0.105 µM (active)
COc1nccc(-c2c(-c3ccc(F)cc3)ncn2C2CCNCC2)n1,max response,CRL-7250,-23.7% and 3.35%
same,max response,HaCat [1],-7.28% and 1.1%
same,max response,KB-3-1,-17.7%
same,outcome,KB-3-1,inactive
same,max response,NIH3T3 [4],-16.2%
same,Potency,MCC-13,inactive
same,Potency,MCC-26,inactive
same,Potency,MKL-1,inactive
same,Potency,MKL-2,inactive
same,Potency,UISO,inactive
same,Potency,WaGa,inactive
same,Potency,C33A,inactive
same,Potency,CAOV3,inactive
same,Potency,CASKI,inactive
same,Potency,Es-2,inactive
same,Potency,HeLa,inactive
same,Potency,Hek293T [3],inactive
CCC(C)SSc1ncc[nH]1 (configuration not stated),max response,CRL-7250,-3.49%
same,Potency,HEK293,13.2 µM (active)
same,outcome,HaCat [1],inactive
same,max response,NIH3T3 [4],-14.8%
same,outcome,HACAT [2],inactive
same,Potency,MCC-26,inactive
same,Potency,MKL-2,16.6 µM (active)
same,Potency,WaGa,23.5 µM (active)
O=C(CCCN1CCN(c2ccc(F)cc2)CC1)NC1c2ccccc2CSc2ccccc21 (configuration not stated),Potency,CRL-7250,8.33 µM (active)
same,Potency,HEK293,3.72 µM (active)
same,max response,HaCat [1],-5.32%
same,max response,NIH3T3 [4],-3.67%
same,Potency,MCC-26,inactive
same,Potency,C33A,inactive
same,Potency,CAOV3,inactive
same,Potency,CASKI,inactive
same,Potency,Es-2,inactive
same,Potency,HeLa,inactive
same,Potency,Hek293T [3],inactive
